# Compound activity from PubChem.
# Compounds with a hit are over-represented: about 1.5% of the library has one in this group of screens.
# MenB inh – Mtb MenB enzyme inhibition; AID 540299; P9WNP5; 100,000 tested, 0.43% active; MenB enzyme assay, absorbance read-out; inhibition, % (no concentration beside the values); in the data active means inhibition above about 21%, passing the limit was not always enough
# Target sequence (P9WNP5 whole entry, looked up): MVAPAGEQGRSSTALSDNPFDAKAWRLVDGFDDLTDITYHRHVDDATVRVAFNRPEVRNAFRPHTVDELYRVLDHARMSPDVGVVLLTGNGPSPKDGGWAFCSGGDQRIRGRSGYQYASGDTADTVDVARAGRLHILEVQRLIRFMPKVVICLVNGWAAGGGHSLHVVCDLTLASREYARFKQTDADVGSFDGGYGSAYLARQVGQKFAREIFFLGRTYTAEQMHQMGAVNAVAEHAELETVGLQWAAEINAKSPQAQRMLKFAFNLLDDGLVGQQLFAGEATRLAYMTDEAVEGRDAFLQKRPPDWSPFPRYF
# Polio RdRp inh – poliovirus RNA polymerase inhibition; 150,000 tested, 0.66% active; % elongation, % (compound at 16.7 µg/mL); AID 588519; poliovirus polymerase elongation, fluorescence polarization; active compounds read low; P03300; in the data active means % elongation below about 90%
# Mtb MbtI inh – blocks the Mycobacterium tuberculosis siderophore enzyme MbtI | AID 493033 | purified MbtI enzyme, fluorescence intensity read-out | 100,000 tested, 0.89% active | P9WFX0 | inhibition, % (test concentration not listed); in the data active means inhibition mostly above about 56%, no sharp cut-off; inactive means mostly below about 77%
# The depositor's hits bear a star; x = no result shown; ! = repeats disagree.
SMILES,MenB inh,Polio RdRp inh,Mtb MbtI inh
CCS(=O)(=O)c1ccc2oc(SCC(=O)NCc3ccccc3)nc2c1,-17,104,-5
Cc1nc(Cc2nnc(SCc3cc(=O)oc4cc(C)c(C)cc34)o2)cs1,-30,-2.0*,53
CCn1c(=O)c2cc(C(=O)N(CCN(C)C)Cc3ccccc3)sc2c2ccccc21,x,87*,x
CN(Cc1ccccc1)C(=O)COC(=O)c1cc(=O)c2ccccc2o1,4,101,-4
CN1c2ccccc2N(C)C1c1ccc(O)cc1,-33,83*,10
CS(=O)(=O)Nc1ccc2c(c1)CCC2,-6,104,-14
COC(=O)c1ccc(-c2ccco2)[nH]1,1,102,105
Cc1cc2c(=O)[nH]nc(N)c2c(=O)[nH]1,-16,104,0
COc1ccccc1Nc1nc2ccccc2c2nncn12,-15,104,-10
CCOc1ccc(C(=S)N(C)C)cc1,-16,100,78*
COC(=O)CSc1ncnc2c1cnn2-c1ccccc1,-34,105,-20
CCCCCCCC1CCC(=O)O1 (stereo not given),-4,101,-5
CCOC(=O)c1nn(-c2ccc(OC)cc2)c(=O)c2c(N)scc12,-4,97,54*
O=c1c2ccccc2n2c(=O)[nH]nc2n1Cc1ccc(F)cc1,-6,98,3
O=C(Nc1ccc(N2CCCC2)cc1)c1ccccc1Cl,1,99,2
CCOc1ccc(OCCCCN(C)C)cc1,-30,101,1
O=S(=O)(c1cccc2ccccc12)N1CCCCC1,-40,100,15
CN(C)C(=S)Nc1nc2ccccc2s1,-59,100,71*
Cn1c(CN)nnc1SCc1ccccc1,-40,100,2
Cn1ncc(C(=O)Sc2ccc(Cl)cc2)c1-n1cccc1,4,99,30
Cc1nn(-c2ccccc2)c2c1C(C(F)(F)F)(C(F)(F)F)N=C(N(C)C)O2,0,102,0
COC(=O)c1c(-c2cccs2)csc1NC(=O)COc1ccc(C(C)C)cc1,x,70*,x
CCOc1ccc(/C=C/C(=O)Sc2ccc(Cl)cc2)cc1,-8,109,x
CCCCCOc1ccc(C(=O)CCN2CCOCC2)cc1,-7,103,92*
Fc1cccc(NCc2cccn2-c2nnc(N3CCCC3)s2)c1,-22,102,0
SMILES,MenB inh,Polio RdRp inh,Mtb MbtI inh
Cc1ccc(C(C)C)c(OCCN2CC(C)CC(C)C2)c1 (stereo not given),-19,102,-6
N#C/C(=C/c1cn(-c2ccccc2)nc1-c1cc2ccccc2oc1=O)C(N)=O,-27,99,-27
C=CCn1c(NCc2ccccc2)nc2ccccc21,-3,106,x
CSc1ncc2c(n1)-c1ccccc1N(Cc1ccccc1)S2(=O)=O,x,-15*,x
Cc1cccc(OCCCC(=O)O)c1,x,101,-1
O=c1[nH]c(SCc2ccccc2)nc2ccccc12,x,x,40
CCCN1CCOC(CC(=O)Nc2ccc(Br)cc2Br)C1=O (stereo not given),x,x,87*
NNC(=O)Cc1nn2c(C3CCCCC3)nnc2s1,-20,99,70*
CC(C)n1c2ccccc2c2n[nH]c(=S)nc21,-3,93,40
c1nncn1/N=C1/CCCc2nonc21,-44,98,84*
O=C(OCC(=O)N1CCCc2ccccc21)c1ccccc1,x,103,-1
C=CC[n+]1c2n(c3ccc(F)c(F)c31)CCCCC2,x,101,-5
O=S(=O)(NCCCCN1CCN(c2ncccc2C(F)(F)F)CC1)c1ccc(Cl)cc1,-11,102,-6
Cn1ccccc1=S,-12,101,24
Nc1ccc2c(c1)ncn2C1CCCCC1,-10,85*,90
CCOc1ccccc1NC(=O)Cn1c(=O)n(C(C)C)c(=O)c2oc3ccccc3c21,x,108,x
COC(=O)c1sc(=S)n(-c2cccc(Cl)c2)c1N,-24,95,94*
C1CCN=C(Nc2nc3c(s2)CCCC3)CC1,-6,106,3
CCN1CCC2(CC1)N=C(c1ccccc1)C(=S)N2,-23,104,77*
CCC(=O)N(c1nnc(SCC(=O)c2c(N)n(C)c(=O)[nH]c2=O)s1)C1CC1,-21,102,-5
O=C(Cc1coc2cc(O)ccc12)OCc1ccccc1C(F)(F)F,-17,100,-8
COC(=O)c1c(-c2cccs2)csc1NC(=O)c1ccc(Br)cc1,x,66*,x
CCCCNc1nc(=S)nc(N(C)C)[nH]1,9,100,-9
CCc1cccc(NC(=O)/C=C/c2ccco2)c1,2,105,78*
COc1ccc(Cl)cc1NC(=O)c1c(NCc2sccc2C)sc2c1CCCC2,x,70*,x
SMILES,MenB inh,Polio RdRp inh,Mtb MbtI inh
Cc1cc2cc(CNC(=O)C3CCCCC3)ccc2n1C,-21,104,-10
O=C(OCc1ccccn1)C1CCCCN1S(=O)(=O)c1ccccc1 (stereo not given),-12,98,-3
CS(=O)(=O)Nc1ccc(Br)cc1,-1,105,x
CC(C)(C)C(=O)Nc1scc(-c2cccs2)c1C(=O)O,-5,106,x
Brc1cccc(-c2nnc(CN3CCOCC3)o2)c1,0,103,1
CCOc1ccccc1-c1nc(=S)[nH][nH]1,-28,102,1
COc1ccc2c(c1)nc(SCC(C)O)n2C (stereo not given),x,98,2
OCCNc1ccc(Cl)cc1,1,104,-5
C=CCC(O)(CN)CC=C,32*,103,1
COc1cc(C(=O)Sc2ccc(Cl)cc2)cc(OC)c1OC,-28,84*,x
O=C(CSc1ncnc2[nH]ncc12)c1ccccc1,1,101,-2
Cc1ccc(/C=C/C(=O)OCc2cc(=O)n3cc(Br)ccc3n2)o1,-2,99,-3
O=C1c2ccc(-c3nc4cc(Cl)ccc4c(=O)o3)cc2C(=O)N1CC1CCCO1 (stereo not given),-1,98,-5
O=C(/C=C/c1ccc2c(c1)OCO2)/C=C/c1ccc2c(c1)OCO2,-52,103,1
Cc1cc(N)c(O)cc1C,-129,109,100*
CC1=NC(C(F)(F)F)(C(F)(F)F)N=C(N(C)C)O1,-3,101,-2
CCCN(CCC)CCNC(=O)c1cc2c(-c3ccc(Cl)cc3)nn(C)c2s1,x,96,x
Cc1ccc(Nc2nn(CN3CCOCC3)c(=S)s2)cc1,-37,102,90*
CC1CCN(C(=O)C2CCN(Cc3cccc(O)c3)CC2)CC1,-3,100,10
